Results on three compounds are retold here after ChEMBL document CHEMBL1961873, “Compounds: GSK PKIS; Assays: Nanosyn kinase panel” (2012).

Assay [1] deals with Ribosomal protein S6 kinase alpha-6 (Homo sapiens) (UniProt Q9UK32). Conditions: at 1 µM.
The target of assay [2] is T1, Serine/threonine-protein kinase Sgk1 (Homo sapiens) (UniProt O00141).
T1 sequence (whole entry): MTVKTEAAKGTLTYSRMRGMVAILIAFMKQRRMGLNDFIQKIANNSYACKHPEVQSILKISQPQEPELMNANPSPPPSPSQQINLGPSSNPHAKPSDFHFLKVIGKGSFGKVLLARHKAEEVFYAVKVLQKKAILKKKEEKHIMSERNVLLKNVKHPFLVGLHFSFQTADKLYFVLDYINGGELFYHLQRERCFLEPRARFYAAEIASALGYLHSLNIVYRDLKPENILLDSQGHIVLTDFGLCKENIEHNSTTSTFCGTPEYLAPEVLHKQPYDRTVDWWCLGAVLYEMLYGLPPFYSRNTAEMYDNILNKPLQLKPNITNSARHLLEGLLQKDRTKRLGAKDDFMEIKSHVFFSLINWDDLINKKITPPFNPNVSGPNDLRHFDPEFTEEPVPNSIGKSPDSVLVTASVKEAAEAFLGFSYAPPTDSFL
The note with it: at 0.1 µM.

Assay [3] addresses T1, Serine/threonine-protein kinase Sgk1 (Homo sapiens). Conditions: at 1 µM.
The target in assay [4] is T2, Serine/threonine-protein kinase Sgk2 (Homo sapiens) (UniProt Q9HBY8).
T2 sequence (whole entry): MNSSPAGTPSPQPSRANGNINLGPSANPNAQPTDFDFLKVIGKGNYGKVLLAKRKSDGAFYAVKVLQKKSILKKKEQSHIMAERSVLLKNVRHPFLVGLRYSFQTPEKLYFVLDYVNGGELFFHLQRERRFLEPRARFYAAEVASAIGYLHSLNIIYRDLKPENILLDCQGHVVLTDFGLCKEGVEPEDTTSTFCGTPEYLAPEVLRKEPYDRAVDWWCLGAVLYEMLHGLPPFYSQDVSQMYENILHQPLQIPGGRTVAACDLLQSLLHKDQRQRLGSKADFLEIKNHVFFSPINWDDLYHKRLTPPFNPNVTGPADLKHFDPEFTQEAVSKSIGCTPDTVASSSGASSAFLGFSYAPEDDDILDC
Conditions: at 0.1 µM.

Assay [5] has as its target T2, Serine/threonine-protein kinase Sgk2 (Homo sapiens). The note with it: at 1 µM.
For assay [6], the target named is T3, Serine/threonine-protein kinase Sgk3 (Homo sapiens) (UniProt Q96BR1).
T3 sequence (whole entry): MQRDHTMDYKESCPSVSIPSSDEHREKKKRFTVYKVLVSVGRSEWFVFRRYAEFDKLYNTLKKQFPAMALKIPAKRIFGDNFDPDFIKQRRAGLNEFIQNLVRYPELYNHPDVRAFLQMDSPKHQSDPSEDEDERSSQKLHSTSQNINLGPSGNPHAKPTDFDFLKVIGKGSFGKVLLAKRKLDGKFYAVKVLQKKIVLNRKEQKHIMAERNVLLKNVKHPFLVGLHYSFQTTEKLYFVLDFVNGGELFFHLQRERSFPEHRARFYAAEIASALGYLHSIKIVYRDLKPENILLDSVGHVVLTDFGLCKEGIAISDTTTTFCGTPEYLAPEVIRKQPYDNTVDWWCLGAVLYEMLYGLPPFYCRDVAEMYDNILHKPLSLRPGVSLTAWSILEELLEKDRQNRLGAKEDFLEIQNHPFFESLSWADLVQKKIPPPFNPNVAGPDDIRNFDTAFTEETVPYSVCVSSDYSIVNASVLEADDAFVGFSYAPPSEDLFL
The note with it: at 0.1 µM.

Assay [7] addresses T3, Serine/threonine-protein kinase Sgk3 (Homo sapiens). Conditions: at 1 µM.
In assay [8] the target is 5'-AMP-activated protein kinase catalytic subunit alpha-1 (Homo sapiens) (UniProt Q13131). The note with it: at 0.1 µM.
Sequence of 5'-AMP-activated protein kinase catalytic subunit alpha-1 (Homo sapiens) (Q13131 whole entry, looked up): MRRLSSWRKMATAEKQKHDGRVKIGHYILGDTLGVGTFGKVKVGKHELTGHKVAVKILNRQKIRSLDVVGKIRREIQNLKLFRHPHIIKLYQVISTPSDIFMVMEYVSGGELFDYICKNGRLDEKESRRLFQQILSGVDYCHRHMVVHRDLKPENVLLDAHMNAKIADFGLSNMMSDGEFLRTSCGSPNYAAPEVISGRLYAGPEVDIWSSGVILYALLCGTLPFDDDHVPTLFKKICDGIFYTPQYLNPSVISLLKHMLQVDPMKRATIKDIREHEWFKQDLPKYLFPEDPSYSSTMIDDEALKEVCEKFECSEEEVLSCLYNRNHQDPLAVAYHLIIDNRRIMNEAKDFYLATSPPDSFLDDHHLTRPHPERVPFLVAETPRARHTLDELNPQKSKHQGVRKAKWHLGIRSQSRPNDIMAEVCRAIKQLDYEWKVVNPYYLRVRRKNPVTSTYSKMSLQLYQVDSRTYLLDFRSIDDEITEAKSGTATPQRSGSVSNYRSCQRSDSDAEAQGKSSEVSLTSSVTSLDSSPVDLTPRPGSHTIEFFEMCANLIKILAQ
The target is the same in assay [9]. Conditions: at 1 µM.
Assay [10] has as its target 5'-AMP-activated protein kinase catalytic subunit alpha-2 (Homo sapiens) (UniProt P54646). Conditions: at 0.1 µM.
Assay [11] has the same target. Conditions: at 1 µM.
Assay [12] concerns the target T4, NUAK family SNF1-like kinase 1 (Homo sapiens) (UniProt O60285).
T4 sequence (whole entry): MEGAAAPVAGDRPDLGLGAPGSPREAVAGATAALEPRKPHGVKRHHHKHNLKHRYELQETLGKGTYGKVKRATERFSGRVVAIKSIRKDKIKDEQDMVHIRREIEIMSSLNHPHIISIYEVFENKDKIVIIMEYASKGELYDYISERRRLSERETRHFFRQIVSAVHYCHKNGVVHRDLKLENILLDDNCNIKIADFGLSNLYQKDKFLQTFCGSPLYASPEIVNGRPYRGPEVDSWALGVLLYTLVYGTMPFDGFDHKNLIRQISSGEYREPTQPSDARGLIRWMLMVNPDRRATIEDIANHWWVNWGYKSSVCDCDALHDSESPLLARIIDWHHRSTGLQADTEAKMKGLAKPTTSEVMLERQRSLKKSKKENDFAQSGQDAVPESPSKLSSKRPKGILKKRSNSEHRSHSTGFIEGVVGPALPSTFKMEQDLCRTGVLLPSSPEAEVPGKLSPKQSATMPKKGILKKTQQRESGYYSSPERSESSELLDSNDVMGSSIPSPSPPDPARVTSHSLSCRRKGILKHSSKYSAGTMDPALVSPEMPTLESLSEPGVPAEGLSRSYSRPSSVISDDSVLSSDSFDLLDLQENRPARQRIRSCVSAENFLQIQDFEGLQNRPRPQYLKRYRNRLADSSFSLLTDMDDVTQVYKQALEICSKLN
The note with it: at 0.1 µM.

The target of assay [13] is T4, NUAK family SNF1-like kinase 1 (Homo sapiens). Conditions: at 1 µM.
The target of assay [14] is T5, Serine/threonine-protein kinase BRSK1 (Homo sapiens) (UniProt Q8TDC3).
T5 sequence (whole entry): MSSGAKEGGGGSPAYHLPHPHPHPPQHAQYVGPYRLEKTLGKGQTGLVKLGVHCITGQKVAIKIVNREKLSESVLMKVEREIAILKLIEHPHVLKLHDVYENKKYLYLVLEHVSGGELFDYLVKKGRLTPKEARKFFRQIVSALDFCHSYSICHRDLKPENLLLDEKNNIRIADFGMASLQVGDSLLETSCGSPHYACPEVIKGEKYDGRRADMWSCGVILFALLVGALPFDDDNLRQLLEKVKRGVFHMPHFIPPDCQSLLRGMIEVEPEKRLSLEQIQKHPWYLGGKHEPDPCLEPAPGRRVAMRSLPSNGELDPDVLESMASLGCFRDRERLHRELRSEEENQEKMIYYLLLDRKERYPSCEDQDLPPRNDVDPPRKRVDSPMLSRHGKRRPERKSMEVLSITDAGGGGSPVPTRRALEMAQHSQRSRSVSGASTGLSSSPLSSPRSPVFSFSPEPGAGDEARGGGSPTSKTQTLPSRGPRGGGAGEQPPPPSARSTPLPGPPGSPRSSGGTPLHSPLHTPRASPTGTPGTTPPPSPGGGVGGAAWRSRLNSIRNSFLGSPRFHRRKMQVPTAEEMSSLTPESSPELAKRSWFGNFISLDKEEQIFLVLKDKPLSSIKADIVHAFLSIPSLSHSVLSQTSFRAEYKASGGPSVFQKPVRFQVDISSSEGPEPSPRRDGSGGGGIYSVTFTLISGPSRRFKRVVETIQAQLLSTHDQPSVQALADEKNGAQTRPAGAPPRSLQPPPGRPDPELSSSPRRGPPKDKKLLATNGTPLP
The note with it: at 0.1 µM.

Assay [15] deals with T5, Serine/threonine-protein kinase BRSK1 (Homo sapiens). The note with it: at 1 µM.
Assay [16] addresses T6, Serine/threonine-protein kinase BRSK2 (Homo sapiens) (UniProt Q8IWQ3).
T6 sequence (whole entry): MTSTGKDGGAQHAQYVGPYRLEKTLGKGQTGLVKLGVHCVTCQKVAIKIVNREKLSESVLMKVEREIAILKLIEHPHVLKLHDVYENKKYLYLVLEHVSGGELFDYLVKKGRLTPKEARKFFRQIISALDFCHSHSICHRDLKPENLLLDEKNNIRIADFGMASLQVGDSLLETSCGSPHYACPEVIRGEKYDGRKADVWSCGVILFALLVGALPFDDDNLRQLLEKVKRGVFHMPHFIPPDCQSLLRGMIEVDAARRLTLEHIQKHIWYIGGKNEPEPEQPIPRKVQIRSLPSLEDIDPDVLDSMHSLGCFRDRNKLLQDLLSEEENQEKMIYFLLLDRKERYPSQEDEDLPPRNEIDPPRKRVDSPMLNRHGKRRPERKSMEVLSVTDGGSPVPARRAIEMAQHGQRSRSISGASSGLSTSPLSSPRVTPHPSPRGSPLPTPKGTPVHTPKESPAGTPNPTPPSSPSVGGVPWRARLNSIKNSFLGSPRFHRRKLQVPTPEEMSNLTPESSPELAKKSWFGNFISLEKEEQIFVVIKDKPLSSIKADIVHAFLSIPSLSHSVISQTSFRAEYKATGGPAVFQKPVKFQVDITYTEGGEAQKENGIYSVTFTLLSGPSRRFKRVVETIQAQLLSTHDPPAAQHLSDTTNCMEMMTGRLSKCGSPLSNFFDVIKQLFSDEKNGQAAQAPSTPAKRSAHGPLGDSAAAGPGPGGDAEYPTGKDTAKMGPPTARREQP
Conditions: at 0.1 µM.

Assay [17] concerns the target T6, Serine/threonine-protein kinase BRSK2 (Homo sapiens). The note with it: at 1 µM.
Assay [18] deals with Calcium/calmodulin-dependent protein kinase type 1D (Homo sapiens) (UniProt Q8IU85). Conditions: at 0.1 µM.
Sequence of Calcium/calmodulin-dependent protein kinase type 1D (Homo sapiens) (Q8IU85 whole entry, looked up): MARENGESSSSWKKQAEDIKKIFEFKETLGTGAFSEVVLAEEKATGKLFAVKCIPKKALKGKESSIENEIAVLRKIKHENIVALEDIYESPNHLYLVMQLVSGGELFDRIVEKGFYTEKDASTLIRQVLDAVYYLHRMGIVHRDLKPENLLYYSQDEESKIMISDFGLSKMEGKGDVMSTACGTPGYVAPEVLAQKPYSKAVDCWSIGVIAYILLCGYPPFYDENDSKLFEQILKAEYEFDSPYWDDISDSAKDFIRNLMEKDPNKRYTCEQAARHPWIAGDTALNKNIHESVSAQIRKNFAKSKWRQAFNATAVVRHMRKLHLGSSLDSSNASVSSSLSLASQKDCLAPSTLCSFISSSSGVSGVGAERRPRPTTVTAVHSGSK
The target is the same in assay [19]. Conditions: at 1 µM.
Assay [20] concerns the target Calcium/calmodulin-dependent protein kinase type II subunit alpha (Homo sapiens) (UniProt Q9UQM7). Conditions: at 0.1 µM.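 Note: reported values are averages (mean inhibition of CAMK2A).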

SMILES strings stand for the structures.

Sequence of Ribosomal protein S6 kinase alpha-6 (Homo sapiens) (Q9UK32 whole entry): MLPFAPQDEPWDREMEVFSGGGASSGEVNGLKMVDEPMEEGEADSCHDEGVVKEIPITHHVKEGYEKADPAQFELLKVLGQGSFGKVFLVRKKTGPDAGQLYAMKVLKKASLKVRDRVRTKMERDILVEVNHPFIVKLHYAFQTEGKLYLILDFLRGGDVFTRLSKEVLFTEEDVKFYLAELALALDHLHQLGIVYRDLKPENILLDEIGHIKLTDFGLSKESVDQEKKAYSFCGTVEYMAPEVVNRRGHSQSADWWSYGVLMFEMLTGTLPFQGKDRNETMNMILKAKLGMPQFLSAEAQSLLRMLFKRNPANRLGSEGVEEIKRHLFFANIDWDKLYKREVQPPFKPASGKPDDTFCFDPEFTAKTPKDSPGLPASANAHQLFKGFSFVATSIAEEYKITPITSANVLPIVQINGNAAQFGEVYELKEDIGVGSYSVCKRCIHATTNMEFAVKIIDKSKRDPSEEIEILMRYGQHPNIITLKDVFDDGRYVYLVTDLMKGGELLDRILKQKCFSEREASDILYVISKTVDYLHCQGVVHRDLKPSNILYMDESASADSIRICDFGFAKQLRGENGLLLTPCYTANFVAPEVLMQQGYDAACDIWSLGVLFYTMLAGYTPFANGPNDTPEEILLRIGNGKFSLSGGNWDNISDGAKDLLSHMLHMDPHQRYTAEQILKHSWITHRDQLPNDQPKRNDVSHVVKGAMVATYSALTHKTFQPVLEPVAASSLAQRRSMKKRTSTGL
Sequence of Calcium/calmodulin-dependent protein kinase type II subunit alpha (Homo sapiens) (Q9UQM7 whole entry): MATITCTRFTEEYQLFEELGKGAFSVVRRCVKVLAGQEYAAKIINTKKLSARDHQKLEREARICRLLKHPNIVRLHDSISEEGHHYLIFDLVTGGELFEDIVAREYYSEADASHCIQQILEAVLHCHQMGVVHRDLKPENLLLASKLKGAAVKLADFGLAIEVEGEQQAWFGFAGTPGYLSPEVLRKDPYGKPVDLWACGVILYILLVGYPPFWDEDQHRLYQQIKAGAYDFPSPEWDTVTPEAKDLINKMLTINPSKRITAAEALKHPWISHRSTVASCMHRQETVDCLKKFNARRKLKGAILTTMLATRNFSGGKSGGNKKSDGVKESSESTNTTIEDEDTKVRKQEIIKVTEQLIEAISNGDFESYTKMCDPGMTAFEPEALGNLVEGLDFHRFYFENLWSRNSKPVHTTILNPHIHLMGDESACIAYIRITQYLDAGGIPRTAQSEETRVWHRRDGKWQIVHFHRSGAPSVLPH
Sequence of 5'-AMP-activated protein kinase catalytic subunit alpha-2 (Homo sapiens) (P54646 whole entry, looked up): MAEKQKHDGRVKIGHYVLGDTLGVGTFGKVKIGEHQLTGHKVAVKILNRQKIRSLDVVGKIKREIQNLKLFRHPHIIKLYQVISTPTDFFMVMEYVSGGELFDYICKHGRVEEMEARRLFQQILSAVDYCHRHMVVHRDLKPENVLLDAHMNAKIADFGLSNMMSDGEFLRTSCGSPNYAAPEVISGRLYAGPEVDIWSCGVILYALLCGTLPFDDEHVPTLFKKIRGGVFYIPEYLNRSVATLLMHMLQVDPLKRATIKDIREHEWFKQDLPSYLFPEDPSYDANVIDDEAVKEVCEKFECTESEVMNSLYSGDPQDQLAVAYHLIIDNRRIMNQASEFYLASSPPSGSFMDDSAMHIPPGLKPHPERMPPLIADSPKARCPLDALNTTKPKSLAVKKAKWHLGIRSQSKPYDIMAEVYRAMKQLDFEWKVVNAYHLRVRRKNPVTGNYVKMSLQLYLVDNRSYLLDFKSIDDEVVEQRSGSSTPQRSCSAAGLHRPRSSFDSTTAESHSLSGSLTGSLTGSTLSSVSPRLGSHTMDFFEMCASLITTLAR

`O=C(Nc1ccc(Oc2ccc3[nH]c(NC(=O)c4ccco4)nc3c2)cc1)Nc1cc(C(F)(F)F)ccc1F`: the inhibition is 3.95% in assay [1]; 0.67% in [2]; -0.62% in [3]; 0.44% in assay [4]; 2.52% in assay [5]; 0.1% in [6]. Besides, the inhibition in assay [7] was -0.97%; in assay [8], 1.07%; in assay [9] it was 2.39%; in assay [10], 1.95%; in assay [11], 3.81%; in [12] it was 0.89%. In addition, the inhibition in assay [13] is 5.7%; in assay [14], 0.62%; in [15], -0.05%; in assay [16], -0.37%; in assay [17], 1.01%; in assay [18], 0.46%. The results for the inhibition in [19] and in assay [20] were 3.08% and 0.33%, respectively.

Take `Cc1cc(Cl)cc2c1NC(=O)C2=NNc1ccc(S(N)(=O)=O)cc1`: the inhibition in assay [1] stood at 1.2%; in [2], 2.17%; in [3], 3.67%; in assay [4], 1.33%; in assay [5], 7.78%; in [6] it was 2.89%. In addition, the inhibition was 5.67% in assay [7]; 1.67% in assay [8]; 4.05% in [9]; -0.13% in assay [10]; 1.04% in assay [11]; 0.35% in assay [12]. In addition, the inhibition in assay [13] is 8.3%; in assay [14], -1.42%; in assay [15] it was 3.61%; in assay [16], 1.16%; in [17], 3.77%; in assay [18], 0.2%. Besides, the values for the inhibition in [19] and in [20] were -0.6% and 4.14%, respectively.

In the case of `CCCN1CCCC(c2ccc(Nc3nc(Nc4cc(F)ccc4C(N)=O)c4cc[nH]c4n3)c(OC)c2)C1` (stereo not given), the inhibition in assay [1] is 54.1%; in assay [2] it was 3.79%; in [3], 4.78%; in assay [4] it was 1.44%; in assay [5] it was 6.37%; in assay [6], 4.46%. Moreover, the inhibition came to 0.16% in [7]; 6.07% in assay [8]; 20.3% in [9]; 4.5% in assay [10]; 10.7% in assay [11]; 30.2% in assay [12]. Moreover, the inhibition in assay [13] turned out to be 59.7%; in assay [14], 2.61%; in assay [15], 1.82%; in assay [16], 2.57%; in assay [17], 2.9%; in assay [18], 15.8%. The inhibition is 61.1% in [19] and 11% in assay [20].

In general, inhibition refers to the drop in the measured response relative to a control, in per cent.
